Measured values taken from PubChem BioAssay AID1347420 (Sanford-Burnham Center for Chemical Genomics, 2020).
Out of some 1,300 compounds screened, about 980 (75%) were called active. Not shown: some 4% with an inconclusive outcome. The list shows a part of the results. Unmarked numbers belong to inactive results.

molecular target: Sulfhydryl oxidase 1 (Homo sapiens) (UniProt O00391); experiment: QSOX1 enzyme inhibitors, primary screen, biochemical, HyperBlu H2O2 luminescence, HTS (AID 1347420); conditions: recombinant QSOX1, HyperBlu H2O2 luminescence; at 12.5 µM; active compounds read high; active = any value above zero; note: values above 100% were filed as inconclusive
Sequence (O00391 whole entry, looked up): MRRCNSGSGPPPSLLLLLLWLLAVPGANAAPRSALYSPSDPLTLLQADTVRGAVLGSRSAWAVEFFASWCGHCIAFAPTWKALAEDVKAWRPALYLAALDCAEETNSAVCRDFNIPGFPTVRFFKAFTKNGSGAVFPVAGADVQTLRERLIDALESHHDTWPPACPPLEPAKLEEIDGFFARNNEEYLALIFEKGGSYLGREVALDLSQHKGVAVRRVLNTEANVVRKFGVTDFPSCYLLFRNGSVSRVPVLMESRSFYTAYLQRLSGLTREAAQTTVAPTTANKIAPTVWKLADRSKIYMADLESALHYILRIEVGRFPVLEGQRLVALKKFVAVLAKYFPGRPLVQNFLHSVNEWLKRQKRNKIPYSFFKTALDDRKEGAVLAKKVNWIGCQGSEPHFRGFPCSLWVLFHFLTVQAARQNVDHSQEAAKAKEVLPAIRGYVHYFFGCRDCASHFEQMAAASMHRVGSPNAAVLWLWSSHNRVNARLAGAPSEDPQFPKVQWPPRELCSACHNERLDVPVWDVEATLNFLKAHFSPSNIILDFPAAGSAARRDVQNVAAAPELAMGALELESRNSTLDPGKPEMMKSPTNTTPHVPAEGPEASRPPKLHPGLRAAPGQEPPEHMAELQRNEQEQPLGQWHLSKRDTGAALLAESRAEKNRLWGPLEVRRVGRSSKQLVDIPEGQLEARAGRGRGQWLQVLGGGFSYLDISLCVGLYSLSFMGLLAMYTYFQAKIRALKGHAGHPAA

SMILES	inhibition
Nc1ncnc2c1ncn2C1CCCC1	12.4% (active)
CN1C2CCC1CC(OC(=O)C(O)c1ccccc1)C2 (stereo unspecified)	6.4% (active)
CN1Cc2sccc2C(c2ccc(O)c(O)c2)C1 (stereo unspecified)	84.1% (active)
N[C@H]1CONC1=O	3.7% (active)
Nc1ncnc2c1c(-c1ccc(Oc3ccccc3)cc1)cn2C1CCCC1	7.6% (active)
Cc1nn(-c2ccccc2)c(C)c1C=NN1CCN(Cc2ccccc2)CC1	-0.7%
N[C@H](CO)C(=O)O	6.6% (active)
CC(=O)SC1CC2=CC(=O)CC[C@]2(C)C2CC[C@@]3(C)C(CC[C@@]34CCC(=O)O4)C12 (stereo partly specified)	5.4% (active)
Cc1nc2c([nH]1)c(=O)n(C)c(=O)n2Cc1ccco1	10.1% (active)
O=c1[nH]ccc2c(O)cccc12	41.9% (active)
CC(N)(Cc1ccc(O)cc1)C(=O)O (stereo unspecified)	50.5% (active)
NC(N)=NC(=O)c1nc(Cl)c(N)nc1N	20.2% (active)
COC(=O)[C@H]1[C@H]2C[C@H]3c4[nH]c5ccccc5c4CCN3C[C@H]2CC[C@@H]1O	50.6% (active)
CN(C)CCC=C1c2ccccc2CCc2ccccc21	23.9% (active)
C[C@H](NC(CCc1ccccc1)C(=O)O)C(=O)N1CCC[C@H]1C(=O)O (stereo partly specified)	-5.7%
CNC1(C)C2CCC(C2)C1(C)C (stereo unspecified)	-4.4%
CC[C@H](C)C(=O)O[C@H]1CCC=C2C=C[C@H](C)[C@H](CC[C@@H]3C[C@@H](O)CC(=O)O3)[C@H]21	8.8% (active)
CC(=O)O[C@H]1CC2(C)[C@@H](C[C@@H](O)[C@H]3[C@@]4(C)CC[C@@H](O)[C@@H](C)[C@@H]4CC[C@@]32C)/C1=C(/CCC=C(C)C)C(=O)O (stereo partly specified)	15.9% (active)
OCC1O[C@H](O)C(Cl)C(O)C1O (stereo partly specified)	23.9% (active)

SMILES	inhibition
CC(N)(Cc1ccc(O)c(O)c1)C(=O)O (stereo unspecified)	31.2% (active)
CN(C)CCOC(C)(c1ccccc1)c1ccccn1 (stereo unspecified)	6.5% (active)
C[C@@H](O)[C@H]1C(=O)N2C(C(=O)O)=C(SCCN=CN)C[C@H]12	17.6% (active)
O=C1NC(=O)/C(=C/c2ccc(-c3ccc(F)cc3O)o2)S1	0%
Ic1ccc(N2CCN(Cc3c[nH]c4ncccc34)CC2)cc1	23.8% (active)
COc1cc(CNC(=O)CCCCCCC(C)C)ccc1O	15.1% (active)
CN(C)CCN(Cc1cccs1)c1ccccn1	4.7% (active)
Nc1nc(N)c(N=O)c(OCC2CCCCC2)n1	29.8% (active)
CN(C)c1nc(N(C)C)nc(N(C)C)n1	31.3% (active)
O=C(C1CCCCC1)N1CC(=O)N2CCc3ccccc3C2C1 (stereo unspecified)	8% (active)
NS(=O)(=O)c1cc2c(cc1Cl)NC(C1CC3C=CC1C3)NS2(=O)=O (stereo unspecified)	44.4% (active)
CN1C2CCC1CC(OC(=O)c1c[nH]c3ccccc13)C2 (stereo unspecified)	8.4% (active)
NCCCS(=O)(=O)O	14.2% (active)
COc1ccc(CCN(C)CCc2ccc(OC)c(OC)c2)cc1OC	8% (active)
Cc1nc(N=NC2=[C+]C3=C(C=C([N+](=O)[O-])[C+]=C3S(=O)(=O)[O-])C(S(=O)(=O)[O-])=[C+]2)c(COP(=O)([O-])O)c(C=O)c1O	53.8% (active)
NOCC(=O)O	3% (active)
O=C1CCc2cc(OCCCCc3nnnn3C3CCCCC3)ccc2N1	11.5% (active)
NC(=O)c1cn(Cc2c(F)cccc2F)nn1	-7.2%
COc1ccc(/C=C2\COc3ccc(C)cc3C2=O)cc1O	75.9% (active)

SMILES	inhibition
NC(N)=N/N=C/c1c(Cl)cccc1Cl	-6.1%
Nc1nc2ccc(OC(F)(F)F)cc2s1	7.2% (active)
C[C@]12CC[C@@H]3c4ccc(O)cc4C[C@@H](CCCCCCCCCS(=O)CCCC(F)(F)C(F)(F)F)[C@H]3[C@@H]1CC[C@@H]2O (stereo partly specified)	22.3% (active)
O=C(O)/C=C/c1ccc(O)c(O)c1	74.3% (active)
CN(C)C(=O)C(CCN1CCC(O)(c2ccc(Cl)cc2)CC1)(c1ccccc1)c1ccccc1	-0.4%
CCCCCCCCCCCCCCCCCCOC[C@H](COP(=O)([O-])OCC[N+](C)(C)C)OC	-5.6%
CCCCCC[C@@H]([C@@H](C)O)n1cnc2c(N)ncnc21	7.4% (active)
Cc1ccc(=O)n(-c2ccccc2)c1	2.4% (active)
CC[N+](CC)(CC)CC	-0.4%
Brc1c(Br)c(Br)c2[nH]cnc2c1Br	18.9% (active)
NS(=O)(=O)C1=[C+]C=[C+]c2c1c([N+](=O)[O-])cc1nc([O-])c([O-])nc21	79% (active)
Cc1nc2c(OCc3ccccc3)cccn2c1CC#N	11.8% (active)
CC(=O)OCC1=C(C(=O)O)N2C(=O)[C@@H](NC(=O)Cc3cccs3)[C@H]2SC1	11.8% (active)
c1ccc2c(c1)CC(N1CCN(c3cccc4c3OCCO4)CC1)C2	10.4% (active)
CC(C)(C(=O)O)c1ccc(C(O)CCCN2CCC(C(O)(c3ccccc3)c3ccccc3)CC2)cc1 (stereo unspecified)	-4.1%
Nc1ncnc2n[nH]c(Nc3ccc(F)cc3)c12	81.8% (active)
N=c1nc(N2CCCCC2)cc(N)n1O	1.6% (active)
CC(C)C[C@H](NC(=O)C1OC1C(=O)O)C(=O)NCCCCN=C(N)N (stereo partly specified)	-7.9%
